Source: PubChem (National Center for Advancing Translational Sciences (NCATS))
A selection: hits, their analogues and other compounds. The true share with any hit is near 7.9%.
HCMV antiviral = inhibitors of human cytomegalovirus; HFF cells, HCMV-luciferase reporter, 72 h; active compounds read low; activity change, negative = inhibition, % at 57.5 µM; 410,000 tested, 4.5% active; AID 1259415; in the data active = activity change below about -60%; inconclusive = no clear call, values can overlap the other calls; inactive = above about -39%
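Two compound doses tested in HFFs infected with HCMV-luciferase, MOI 1 PFU/cell, 72 h at 37C. Lysate luminescence read with OneGlo; data normalized against buffer-only and 10uM Salinomycin inhibitor controls.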
Marburg entry inh = Marburg virus entry inhibition; Marburg virus pseudotyped entry inhibition, cell reporter; Potency, µM (titrated, usually from 37.8 µM), usual class: inhibitors; 300,000 tested, 1.8% active; calls by dose curve; tested in HEK293 cells
HCV inhibitor = HCV inhibition; Huh7.5.1 HCVcc-Cre infection, luciferase reporter, 44 h; 340,000 tested, 3.4% active; Potency, µM (top dose mostly 41.8 µM), hits mostly inhibitors; AID 651820; active = well fitted inhibition curve with a large enough effect; inconclusive = small, poorly fitted or top-dose-only effect, or another doubt; inactive = no such curve, though single readings can be large or run the other way
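Cells seeded at 1,000/well and cultured 4 h, then compounds added followed by HCVcc-Cre virus (~0.5 moi). After 44 h further culture, luciferase substrate was added, plates held 15 min at room temperature, and luminescence read for 15 sec.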
FMDV antiviral = antivirals against foot and mouth disease virus | 410,000 tested, 1.2% active | Potency, µM (top dose mostly 57.9 µM), hits mostly inhibitors | FMDV antiviral cell-based qHTS; calls by dose curve; tested in HEK293T cells; note: read-out not given here; nearly all actives have a fitted effect of over 45% in size
Lassa entry inh = inhibitors of Lassa virus binding or cell entry. Potency, µM (titrated, usually from 37.9 µM), hits mostly inhibitors. Lassa virus pseudotype entry inhibition, cell reporter. 300,000 tested, 1.2% active; calls by dose curve; tested in HEK293 cells; note: nearly all actives have a fitted effect of over 50% in size
Numbers stand for hits; n = inactive; u = inconclusive; x = not tested or not shown; ! = a repeat was not active.

SMILES	HCMV antiviral	Marburg entry inh	HCV inhibitor	FMDV antiviral	Lassa entry inh
CC(=O)Nc1ccccc1-c1nc(CNC(=O)c2ccc(F)c(F)c2)c(C)o1	x	x	x	n	x
COc1ccc(COC(=O)C2=C(C)NC(=O)NC2c2ccc(O)c(OC)c2)cc1 (centres undefined)	-68.1	n	n	x	u
COc1ccc(CCNC(=O)COC(=O)C2CC2)cc1OC	n	n	n	n	n
Cc1c(Cl)cccc1NC(=O)Nc1cc(C(C)(C)C)on1	n	x	10µM	n	x
CC(C)Cc1ccc(C(C)C(N)=NCCc2ccccc2)cc1 (centres undefined)	-87	2.2µM	u	n	u
CCOC(=O)c1c(C)oc2c1c1c(c3ccccc32)OCN(Cc2cccnc2)C1	x	n	6.3µM	n	u
Cc1noc(C)c1C(=O)NCc1ccccc1F	-68.9	n	n	n	n
O=C(O)c1ccc(N/N=C/c2ccc(OC(=O)c3ccccc3Cl)cc2)cc1	-68	u	n	13µM	0.71µM
CC1=Nc2ccccc2/C1=C/c1sc(=N)n(-c2nccs2)c1O	x	10µM	n	u	10µM
Cc1ccc(S(=O)(=O)NCc2ccccn2)cc1C	n	x	n	n	x
O=C(/C=C/c1ccc(N2CCC(c3ccccc3)=N2)cc1)c1ccccc1	n	n	u	n	n
Cc1cc2nc(C(=O)NC3CCCCC3)c(-c3cccc(Br)c3)nc2cc1C	n	x	x	x	x
CCn1ncc(CN2CCCC(C(=O)c3cccc(OC(C)C)c3)C2)c1C (centres undefined)	n	x	u	n	x
CCc1ccc2oc(C(=O)NCc3ccncc3)c(C)c2c1	u	n	11µM	n	n
Cc1ccc(C)c(NS(=O)(=O)c2cc(C(=O)N3CCc4ccccc4C3)ccc2Cl)c1	n	n	u	n	n
CCc1ccc2oc(-c3cc(N)ccc3Cl)nc2c1	n	n	n	n	n
CCc1nn(C(C)C(=O)NCCc2ccccc2)c(=O)c2cc3occc3n12 (centres undefined)	n	x	n	n	x
CC(C)c1ccc(/C=N/Nc2ccc(C(=O)O)cc2)cc1	-63	1.5µM	n	45µM	0.65µM
CC(=O)N1CCN(c2ccc(NC(=O)c3ccc4c(c3)OCCO4)cc2)CC1	n	n	n	x	n
Cc1ccccc1NS(=O)(=O)c1cc(C(=O)Nc2ccccc2-c2ccccc2)ccc1Cl	n	n	11µM	n	u
COC(=O)c1c(C)[nH]c(C(=O)OCC(=O)c2c(N)n(CC(C)C)c(=O)n(C)c2=O)c1C	n	u	4µM	u	u
CCOC(=O)C1=C(C)NC(C)=C(C(=O)OCC)C1C(=O)OCC(=O)N1c2ccccc2CC1C (centres undefined)	n	13µM!	u	n	u
Cc1cc(Cl)c(OCCOCCN2CCCCC2)c(Br)c1	n	u	n	n	n
COc1ccc(-c2noc(C3CCCN(C(=O)c4ccc(C)cc4)C3)n2)cc1 (centres undefined)	u	u	12.6µM	n	u
COc1ccc(-c2nc3cnc(N4CCNCC4)nc3n(-c3ccccc3)c2=O)cc1	x	x	x	n	x
SMILES	HCMV antiviral	Marburg entry inh	HCV inhibitor	FMDV antiviral	Lassa entry inh
Cc1ccccc1-n1c(SCC(=O)NCC2CCCO2)nc2c([nH]c3ccccc32)c1=O (centres undefined)	n	u	n	n	u
COc1ccc(NC(=O)C2(C)CCN2Cc2ccccc2OC(F)F)cc1OC (centres undefined)	n	x	x	n	x
CCCOc1ccc(C(=O)Nc2ccc(N3CCN(C(=O)c4ccco4)CC3)cc2)cc1	n	u	n	n	n
O=C1NN(c2ccccc2)C(=O)/C1=C/c1ccc(-c2ccc(C(=O)O)cc2)o1	n	x	n	n	x
O=C1S/C(=C\C=C\c2ccco2)C(=O)N1c1ccc(O)cc1	u	20.6µM	u	u	u
C=CCc1cc(/C=N\NC(=O)CSc2nnc(CCCc3ccc(OC)c(C)c3)o2)cc(OC)c1O	n	n	n	n	u
CCc1ccc(C(=O)Nc2nc(C)cs2)s1	n	u	n	u	1.3µM
Cc1cc(OCC(=O)OCC(=O)NCC2CCCO2)ccc1Cl (centres undefined)	n	x	n	n	x
COc1cc(NS(=O)(=O)c2ccc(OC)c(C)c2C)c(OC)cc1Cl	u	u	10µM	n	u
COc1ccc(C(=O)Nc2ccc(NC(=O)c3cccs3)cc2)cc1Cl	-75.9	n	n	n	n
Oc1ccc(C[C@H]2CN([C@@H](Cc3ccc(O)cc3)CN3CCC[C@@H]3CN3C(=S)NC[C@@H]3Cc3ccccc3)C(=S)N2CCc2ccccc2)cc1	n	x	x	n	x
CC1(C(=O)NCc2cccc(C(F)(F)F)c2)CCN1Cc1ccc2ccccc2c1 (centres undefined)	-72	x	x	n	x
